Assay results taken from the supplement of paper PMC3414501.
Structures can show the parent of a compound that is named as a salt.

Tested on: S. cerevisiae NKY1551 his4x/his4B, sporulating;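 active = HIS4 sensitivity z-score above 5 vs DMSO controls; inactive = score 5 or below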
Assay: HIS4 meiotic recombination assay sensitivity score (z-score vs DMSO controls); higher = stronger inhibition of sporulation/recombination, active = hit call of the paper

HIS4 meiotic recombination assay sensitivity score, inactive:
CN(C)CCc1c[nH]c2ccc(C[C@H]3COC(=O)N3)cc12 [Zolmitriptan] (stock concentration (mM, diluted 1:100): 10) 0.22
CCCCN1CCCC1CNC(=O)c1cc(C#N)c2ccccc2c1OC (configuration not stated) [Nafadotride] (stock concentration (mM, diluted 1:100): 10) -0.64
CC(C)(C)NC(=O)[C@H]1CC[C@H]2[C@@H]3CC[C@H]4NC(=O)C=C[C@]4(C)[C@H]3CC[C@]12C [Finasteride] (stock concentration (mM, diluted 1:100): 10) 3.09
OCc1cccnc1 [3-Pyridinemethanol] (stock concentration (mM, diluted 1:100): 10) 0.73
Nc1nc(Cl)nc2c1ncn2[C@H]1C[C@H](O)[C@@H](CO)O1 [2-Chloro-2-Deoxyadenosine] (stock concentration (mM, diluted 1:100): 10) -1.07
COc1ccc2cc([C@H](C)C(=O)O)ccc2c1 [Naproxen sodium] (stock concentration (mM, diluted 1:100): 10) -0.09
C#C[C@]1(O)CC[C@H]2[C@@H]3CCC4=CC(=O)CC[C@@H]4[C@H]3CC[C@@]21CC [Levonorgestrel] (stock concentration (mM, diluted 1:100): 10) -2.79
OCc1cc(C(O)CNCCCCCCOCCCCc2ccccc2)ccc1O (configuration not stated) [Salmeterol] (stock concentration (mM, diluted 1:100): 10) 0.79
OCCN1C[C@H](O)[C@@H](O)[C@H](O)[C@H]1CO [Miglitol] (stock concentration (mM, diluted 1:100): 10) -0.62
COc1ccc(C2CNC(=O)C2)cc1OC1CCCC1 (configuration not stated) [Rolipram] (stock concentration (mM, diluted 1:100): 10) -0.47
CC[C@@H]1C(=O)OC[C@@H]1Cc1cncn1C [Pilocarpine hydrochloride] (stock concentration (mM, diluted 1:100): 10) -0.54
CC(C)OC(=O)CCC/C=C\C[C@@H]1[C@@H](CC[C@@H](O)CCc2ccccc2)[C@H](O)C[C@@H]1O [Latanoprost] (stock concentration (mM, diluted 1:100): 10.3) 0.65
Cc1[nH]cnc1CN1CCc2c(c3ccccc3n2C)C1=O [Alosetron hydrochloride] (stock concentration (mM, diluted 1:100): 8.9) -3.51
Cc1cccc(C)c1NC(=O)C(C)N (configuration not stated) [Tocainide] (stock concentration (mM, diluted 1:100): 10) 0.7
CC(=O)O[C@H]1C[C@@H]2CC[C@@H]3[C@H](CC[C@@]4(C)[C@H]3C[C@H]([N+]3(C)CCCCC3)[C@@H]4OC(C)=O)[C@@]2(C)C[C@@H]1N1CCCCC1 [Vecuronium bromide] (stock concentration (mM, diluted 1:100): 10) -1.64
C=CC[C@@H]1/C=C(\C)C[C@H](C)C[C@H](OC)[C@H]2O[C@@](O)(C(=O)C(=O)N3CCCC[C@H]3C(=O)O[C@H](/C(C)=C/[C@@H]3CC[C@@H](O)[C@H](OC)C3)[C@H](C)[C@@H](O)CC1=O)[C@H](C)C[C@@H]2OC [Tacrolimus] (stock concentration (mM, diluted 1:100): 10) -0.77
Cc1ncc([N+](=O)[O-])n1CC(C)O (configuration not stated) [Secnidazole] (stock concentration (mM, diluted 1:100): 10) 0.68
C/C=C1\[C@H]2C=C(C)C[C@]1(N)c1ccc(=O)[nH]c1C2 [Huperzine a] (stock concentration (mM, diluted 1:100): 10) -0.7
CC(C)Oc1ccc2c(=O)c(-c3ccccc3)coc2c1 [Ipriflavone] (stock concentration (mM, diluted 1:100): 10) -1.16
CCOC(=O)c1ncn2c1CN(C)C(=O)c1cc(F)ccc1-2 [Flumazenil] (stock concentration (mM, diluted 1:100): 10) -0.81
CC(CCCCC(=O)Nc1ccc(C(F)(F)F)cc1)NCCc1cnc[nH]1 (configuration not stated) (stock concentration (mM, diluted 1:100): 10) -0.79
COc1cc(C[C@@H](CO)[C@H](CO)Cc2ccc(O)c(OC)c2)ccc1O [Secoisolariciresinol] (stock concentration (mM, diluted 1:100): 10) -0.73
CN1CCN2c3ncccc3Cc3ccccc3C2C1 (configuration not stated) [Mirtazapine] (stock concentration (mM, diluted 1:100): 10) 3.31
COc1ccc(C(=O)NCc2ccc(OCCN(C)C)cc2)cc1OC [Itopride hydrochloride] (stock concentration (mM, diluted 1:100): 8.2) -1.08
CC(C)[C@H]1CC[C@H](C(=O)N[C@H](Cc2ccccc2)C(=O)O)CC1 [Nateglinide] (stock concentration (mM, diluted 1:100): 10) -0.37
COc1cc2nc(N3CCN(C(=O)C4CCCO4)CC3)nc(N)c2cc1OC (configuration not stated) [Terazosin] (stock concentration (mM, diluted 1:100): 9.5) 0.92
O=C(c1ccc(F)cc1)C1CCN(CCn2c(=S)[nH]c3ccccc3c2=O)CC1 [Altanserin] (stock concentration (mM, diluted 1:100): 10) -0.6
COCCOC(=O)C1=C(C)NC(C)=C(C(=O)OC(C)C)C1c1cccc([N+](=O)[O-])c1 (configuration not stated) [Nimodipine] (stock concentration (mM, diluted 1:100): 10) 4.27
CCOC(=O)[C@H](CCc1ccccc1)N[C@@H](C)C(=O)N1[C@H](C(=O)O)C[C@@H]2CCC[C@@H]21 [Ramipril] (stock concentration (mM, diluted 1:100): 10) -1.04
CO[C@H]1/C=C/O[C@@]2(C)Oc3c(C)c(O)c4c(c3C2=O)C2=NC3(CCN(CC(C)C)CC3)NC2=C(NC(=O)/C(C)=C\C=C\[C@H](C)[C@H](O)[C@@H](C)[C@@H](O)[C@@H](C)[C@H](OC(C)=O)[C@@H]1C)C4=O [Rifabutin] (stock concentration (mM, diluted 1:100): 10) -1.4
COC(=O)C1=C(C)NC(C)=C(C(=O)OCC(C)C)C1c1ccccc1[N+](=O)[O-] (configuration not stated) [Nisoldipine] (stock concentration (mM, diluted 1:100): 10) -2.61
CC(C)(C)C(O)/C=C/c1ccc2c(c1)OCO2 (configuration not stated) [Stiripentol] (stock concentration (mM, diluted 1:100): 10) 1.81
COc1ccnc(C[S+]([O-])c2nc3cc(OC(F)F)ccc3[nH]2)c1OC (configuration not stated) [Pantoprazole sodium] (stock concentration (mM, diluted 1:100): 10) 0.54
CC(C(O)c1ccc(O)cc1)N1CCC(Cc2ccccc2)CC1 (configuration not stated) [Ifenprodil] (stock concentration (mM, diluted 1:100): 9.2) 4.63
O=c1cnn([C@@H]2O[C@H](CO)[C@@H](O)[C@H]2O)c(=O)[nH]1 [6-Azauridine] (stock concentration (mM, diluted 1:100): 10) -1.27
O=c1[nH]cnc2c1ncn2[C@H]1CC[C@@H](CO)O1 [Didanosine] (stock concentration (mM, diluted 1:100): 10.1) 0.35
CNC(=C[N+](=O)[O-])NCCSCc1csc(CN(C)C)n1 [Nizatidine] (stock concentration (mM, diluted 1:100): 10) -0.53
